Common to all, as to test: DAPPL (digital affinity profiling via proximity ligation, sequencing); 10 mM Tris-HCl pH 7.5, 50 mM NaCl, 1 mM DTT, 4% glycerol, room temperature, 30 min; GST-TFs on glutathione beads, 16-mer random dsDNA library, 0.1% formaldehyde crosslink after washing; high values mean tight binding
Settings in all cases: protein: recombinant; tags: N-terminal GST; dsDNA, one strand shown

Test [1] addresses T1, FLI1 (Homo sapiens, UniProt Q01543 1-452).
T1 sequence: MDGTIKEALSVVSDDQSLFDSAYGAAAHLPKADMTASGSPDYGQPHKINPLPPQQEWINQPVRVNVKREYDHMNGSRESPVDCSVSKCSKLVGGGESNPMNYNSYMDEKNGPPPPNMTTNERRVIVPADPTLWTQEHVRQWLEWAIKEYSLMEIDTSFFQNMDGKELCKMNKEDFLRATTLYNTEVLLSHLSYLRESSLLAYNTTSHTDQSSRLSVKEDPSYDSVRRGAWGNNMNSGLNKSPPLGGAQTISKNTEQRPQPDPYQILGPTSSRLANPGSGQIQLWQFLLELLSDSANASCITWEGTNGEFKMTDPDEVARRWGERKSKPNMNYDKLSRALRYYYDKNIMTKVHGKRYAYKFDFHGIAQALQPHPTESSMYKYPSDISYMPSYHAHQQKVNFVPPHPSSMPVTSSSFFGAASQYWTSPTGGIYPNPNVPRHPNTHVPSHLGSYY
The gist of the method:
(§1)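 Sequencing on an Illumina NextSeq500 followed washing, crosslinking with 0.1% formaldehyde, proximity ligation (BsaI/T4 ligase, 1 h, 37 °C) and PCR amplification of pools that had been incubated for 30 min at room temperature with 200 nmole of a random double-stranded 16-mer DNA library in Tris/NaCl/DTT/glycerol buffer. Each pool held DNA-barcoded human transcription factors, expressed in yeast as GST fusions and captured on glutathione beads, plus a tag-only sample. Binding signal is a hexamer's read frequency for a factor divided by its frequency in the tag-only sample.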

For test [2], the target named is T2, ELK1 (Homo sapiens, UniProt P19419 1-428).
T2 sequence: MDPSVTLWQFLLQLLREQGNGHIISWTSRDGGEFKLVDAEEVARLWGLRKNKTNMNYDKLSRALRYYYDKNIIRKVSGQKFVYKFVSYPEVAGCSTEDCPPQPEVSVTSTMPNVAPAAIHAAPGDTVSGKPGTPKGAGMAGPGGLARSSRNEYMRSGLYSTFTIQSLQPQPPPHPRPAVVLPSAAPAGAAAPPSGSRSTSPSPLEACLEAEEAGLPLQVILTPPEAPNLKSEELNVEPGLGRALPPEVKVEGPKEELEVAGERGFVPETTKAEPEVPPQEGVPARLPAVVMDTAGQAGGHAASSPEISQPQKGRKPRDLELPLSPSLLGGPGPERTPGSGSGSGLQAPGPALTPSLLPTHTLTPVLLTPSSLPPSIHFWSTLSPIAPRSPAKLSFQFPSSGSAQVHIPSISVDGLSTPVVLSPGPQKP
The gist of the method: as §1

Test [3] addresses T3, GABPA (Homo sapiens, UniProt Q06546 1-454).
T3 sequence: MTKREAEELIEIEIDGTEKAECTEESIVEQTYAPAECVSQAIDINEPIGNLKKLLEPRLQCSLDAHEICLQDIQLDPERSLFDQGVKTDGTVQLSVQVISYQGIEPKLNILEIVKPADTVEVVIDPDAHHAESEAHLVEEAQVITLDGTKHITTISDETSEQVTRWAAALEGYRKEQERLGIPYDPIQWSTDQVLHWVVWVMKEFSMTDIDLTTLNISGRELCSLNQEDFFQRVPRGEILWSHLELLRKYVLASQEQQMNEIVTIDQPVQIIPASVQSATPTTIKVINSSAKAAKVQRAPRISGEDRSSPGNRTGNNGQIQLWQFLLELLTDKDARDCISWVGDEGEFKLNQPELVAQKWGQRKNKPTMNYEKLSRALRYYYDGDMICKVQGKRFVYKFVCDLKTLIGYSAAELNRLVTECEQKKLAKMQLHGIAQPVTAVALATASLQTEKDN
In outline: as §1

Test [4] concerns the target T4, ERG (Homo sapiens, UniProt P11308 1-479).
T4 sequence: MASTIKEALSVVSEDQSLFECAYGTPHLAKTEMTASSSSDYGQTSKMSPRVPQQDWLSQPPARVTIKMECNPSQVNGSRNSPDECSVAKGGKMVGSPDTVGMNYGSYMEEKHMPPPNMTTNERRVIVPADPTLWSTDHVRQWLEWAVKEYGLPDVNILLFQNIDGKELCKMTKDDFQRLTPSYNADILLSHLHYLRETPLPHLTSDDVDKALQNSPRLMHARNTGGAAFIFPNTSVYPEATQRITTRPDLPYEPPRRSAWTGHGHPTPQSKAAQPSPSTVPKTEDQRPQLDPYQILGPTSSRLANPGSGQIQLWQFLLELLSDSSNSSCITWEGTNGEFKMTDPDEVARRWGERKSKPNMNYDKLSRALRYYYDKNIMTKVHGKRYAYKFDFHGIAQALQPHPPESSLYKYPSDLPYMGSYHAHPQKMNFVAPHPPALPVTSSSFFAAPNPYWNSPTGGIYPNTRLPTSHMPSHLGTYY
In outline: as §1

The target in test [5] is ELF1 (Homo sapiens, UniProt P32519 1-619). In outline: as §1
The target in test [6] is T5, EHF (Homo sapiens, UniProt Q9NZC4 1-300).
T5 sequence: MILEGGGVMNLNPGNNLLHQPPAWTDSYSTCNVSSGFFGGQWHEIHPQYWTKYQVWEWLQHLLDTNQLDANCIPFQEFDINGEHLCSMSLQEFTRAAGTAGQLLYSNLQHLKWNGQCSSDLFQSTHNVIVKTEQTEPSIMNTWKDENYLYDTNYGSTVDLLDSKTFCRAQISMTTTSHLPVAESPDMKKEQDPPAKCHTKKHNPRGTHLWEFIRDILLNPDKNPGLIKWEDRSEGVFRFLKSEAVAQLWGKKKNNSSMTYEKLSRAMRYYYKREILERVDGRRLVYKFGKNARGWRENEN
In outline: as §1

For test [7], the target named is SPIB (Homo sapiens, UniProt Q01892 1-262). The gist of the method: as §1
Test [8] deals with T6, ELK3 (Homo sapiens, UniProt P41970 1-407).
T6 sequence: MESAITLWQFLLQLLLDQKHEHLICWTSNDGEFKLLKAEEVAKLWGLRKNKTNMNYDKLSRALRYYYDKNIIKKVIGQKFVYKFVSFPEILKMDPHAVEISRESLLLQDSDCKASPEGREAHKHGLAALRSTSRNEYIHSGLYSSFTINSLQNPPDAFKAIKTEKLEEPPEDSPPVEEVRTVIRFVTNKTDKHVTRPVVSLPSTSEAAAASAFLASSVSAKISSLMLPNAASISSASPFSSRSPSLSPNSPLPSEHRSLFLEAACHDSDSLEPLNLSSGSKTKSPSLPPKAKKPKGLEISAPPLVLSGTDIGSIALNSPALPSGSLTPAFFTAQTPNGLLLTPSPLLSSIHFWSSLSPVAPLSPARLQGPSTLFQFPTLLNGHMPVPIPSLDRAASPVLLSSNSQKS
The gist of the method: as §1

In test [9] the target is T7, FEV (Homo sapiens, UniProt Q99581 1-238).
T7 sequence: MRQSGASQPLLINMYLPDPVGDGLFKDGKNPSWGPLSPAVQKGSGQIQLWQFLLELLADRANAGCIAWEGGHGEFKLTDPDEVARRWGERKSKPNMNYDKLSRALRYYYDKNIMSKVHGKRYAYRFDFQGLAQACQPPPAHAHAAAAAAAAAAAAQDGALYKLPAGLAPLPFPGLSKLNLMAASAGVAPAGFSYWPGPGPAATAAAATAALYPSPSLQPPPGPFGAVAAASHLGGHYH
In outline: as §1

The target of test [10] is ETV5 (Homo sapiens, UniProt P41161 1-510). The gist of the method: as §1
Test [11] addresses T8, SPIC (Homo sapiens, UniProt Q8N5J4 1-248).
T8 sequence: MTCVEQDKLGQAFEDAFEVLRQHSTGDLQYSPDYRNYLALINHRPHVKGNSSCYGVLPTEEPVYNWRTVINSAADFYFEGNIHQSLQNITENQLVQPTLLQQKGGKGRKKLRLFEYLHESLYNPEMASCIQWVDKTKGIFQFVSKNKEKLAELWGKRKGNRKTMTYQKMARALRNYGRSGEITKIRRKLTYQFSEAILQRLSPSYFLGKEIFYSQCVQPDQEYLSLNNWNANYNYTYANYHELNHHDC
In outline: as §1

In test [12] the target is ELF4 (Homo sapiens, UniProt Q99607 1-663). The gist of the method:
as §1

Test [13] deals with ETV1 (Homo sapiens, UniProt P50549 1-477). In outline: as §1
Test [14] concerns the target T9, ERF (Homo sapiens, UniProt P50548 1-548).
T9 sequence: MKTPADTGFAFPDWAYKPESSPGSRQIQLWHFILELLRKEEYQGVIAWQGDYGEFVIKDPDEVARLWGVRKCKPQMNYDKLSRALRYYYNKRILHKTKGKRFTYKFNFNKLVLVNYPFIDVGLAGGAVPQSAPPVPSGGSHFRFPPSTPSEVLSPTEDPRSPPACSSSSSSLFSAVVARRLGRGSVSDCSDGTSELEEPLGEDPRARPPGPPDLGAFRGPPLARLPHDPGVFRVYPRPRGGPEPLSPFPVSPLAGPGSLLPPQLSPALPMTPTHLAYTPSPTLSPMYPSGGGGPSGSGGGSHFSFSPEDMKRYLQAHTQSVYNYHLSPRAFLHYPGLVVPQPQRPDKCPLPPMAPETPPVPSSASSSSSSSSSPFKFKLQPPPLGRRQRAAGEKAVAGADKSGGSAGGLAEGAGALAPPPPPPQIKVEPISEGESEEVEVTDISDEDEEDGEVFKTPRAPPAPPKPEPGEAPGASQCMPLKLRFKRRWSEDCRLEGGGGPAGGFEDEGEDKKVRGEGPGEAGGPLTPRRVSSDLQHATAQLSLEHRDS
In outline:
as §1

In test [15] the target is T10, ETV3L (Homo sapiens, UniProt Q6ZN32 1-361).
T10 sequence: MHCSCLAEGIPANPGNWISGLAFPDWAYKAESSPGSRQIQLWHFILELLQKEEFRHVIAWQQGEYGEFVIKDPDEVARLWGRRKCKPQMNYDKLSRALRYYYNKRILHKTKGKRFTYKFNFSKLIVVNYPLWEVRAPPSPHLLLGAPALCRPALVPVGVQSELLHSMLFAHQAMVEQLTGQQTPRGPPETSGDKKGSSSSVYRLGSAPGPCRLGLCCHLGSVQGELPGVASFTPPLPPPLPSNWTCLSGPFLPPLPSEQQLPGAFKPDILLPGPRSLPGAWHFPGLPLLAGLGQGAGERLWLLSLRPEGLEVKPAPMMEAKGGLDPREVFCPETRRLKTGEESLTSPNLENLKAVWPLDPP
The gist of the method: as §1

Test [16] concerns the target T11, ETS2 (Homo sapiens, UniProt P15036 1-469).
T11 sequence: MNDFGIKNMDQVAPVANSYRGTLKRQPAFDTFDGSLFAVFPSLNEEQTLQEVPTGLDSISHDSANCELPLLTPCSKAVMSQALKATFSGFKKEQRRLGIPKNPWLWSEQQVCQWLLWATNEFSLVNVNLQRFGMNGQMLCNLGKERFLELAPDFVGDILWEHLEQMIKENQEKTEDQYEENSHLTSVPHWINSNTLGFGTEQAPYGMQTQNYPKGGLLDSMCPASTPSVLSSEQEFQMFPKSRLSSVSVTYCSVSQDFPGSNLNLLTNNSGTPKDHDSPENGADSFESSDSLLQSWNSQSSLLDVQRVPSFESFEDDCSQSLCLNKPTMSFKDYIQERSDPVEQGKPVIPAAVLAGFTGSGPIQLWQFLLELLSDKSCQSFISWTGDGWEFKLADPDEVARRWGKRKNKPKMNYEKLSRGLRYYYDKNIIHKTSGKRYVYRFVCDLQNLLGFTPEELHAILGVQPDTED
The gist of the method:
as §1

For test [17], the target named is T12, ELF5 (Homo sapiens, UniProt Q9UKW6-2 1-255).
T12 sequence: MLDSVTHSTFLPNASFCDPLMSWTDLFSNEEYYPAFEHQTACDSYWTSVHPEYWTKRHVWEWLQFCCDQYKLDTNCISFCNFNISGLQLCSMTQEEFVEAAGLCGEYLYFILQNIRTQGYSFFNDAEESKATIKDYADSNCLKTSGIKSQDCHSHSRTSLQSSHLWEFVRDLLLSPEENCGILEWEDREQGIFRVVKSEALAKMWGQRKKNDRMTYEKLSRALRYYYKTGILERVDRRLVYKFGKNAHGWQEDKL
In outline:
as §1

Test [18] has as its target T13, ETV3 (Homo sapiens, UniProt P41162-2 1-143).
T13 sequence: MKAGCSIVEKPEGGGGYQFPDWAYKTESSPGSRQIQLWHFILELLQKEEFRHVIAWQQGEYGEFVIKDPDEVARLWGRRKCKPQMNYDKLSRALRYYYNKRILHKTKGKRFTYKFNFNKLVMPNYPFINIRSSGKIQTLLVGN
The gist of the method: as §1

Chain of ETV1 (P50549 whole entry): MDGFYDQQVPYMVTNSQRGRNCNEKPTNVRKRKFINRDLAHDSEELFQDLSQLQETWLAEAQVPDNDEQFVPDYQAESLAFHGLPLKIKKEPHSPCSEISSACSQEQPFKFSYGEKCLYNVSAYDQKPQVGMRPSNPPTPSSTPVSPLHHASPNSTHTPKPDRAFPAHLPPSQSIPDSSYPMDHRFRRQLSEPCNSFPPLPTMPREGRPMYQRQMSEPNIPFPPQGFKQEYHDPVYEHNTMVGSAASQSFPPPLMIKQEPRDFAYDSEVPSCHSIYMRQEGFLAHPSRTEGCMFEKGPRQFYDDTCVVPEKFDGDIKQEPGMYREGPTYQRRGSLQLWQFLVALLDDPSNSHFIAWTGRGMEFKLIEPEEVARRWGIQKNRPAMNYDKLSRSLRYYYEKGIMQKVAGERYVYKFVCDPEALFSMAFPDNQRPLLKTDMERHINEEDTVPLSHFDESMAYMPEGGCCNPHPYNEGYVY
Chain of SPIB (Q01892 whole entry): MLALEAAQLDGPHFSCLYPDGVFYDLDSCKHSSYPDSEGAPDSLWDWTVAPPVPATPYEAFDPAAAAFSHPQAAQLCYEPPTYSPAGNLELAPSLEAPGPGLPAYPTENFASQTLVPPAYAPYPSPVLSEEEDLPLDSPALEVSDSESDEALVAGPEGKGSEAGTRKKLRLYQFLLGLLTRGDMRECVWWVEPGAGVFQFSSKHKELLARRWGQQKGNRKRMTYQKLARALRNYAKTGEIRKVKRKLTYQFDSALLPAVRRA
Chain of ELF4 (Q99607 whole entry): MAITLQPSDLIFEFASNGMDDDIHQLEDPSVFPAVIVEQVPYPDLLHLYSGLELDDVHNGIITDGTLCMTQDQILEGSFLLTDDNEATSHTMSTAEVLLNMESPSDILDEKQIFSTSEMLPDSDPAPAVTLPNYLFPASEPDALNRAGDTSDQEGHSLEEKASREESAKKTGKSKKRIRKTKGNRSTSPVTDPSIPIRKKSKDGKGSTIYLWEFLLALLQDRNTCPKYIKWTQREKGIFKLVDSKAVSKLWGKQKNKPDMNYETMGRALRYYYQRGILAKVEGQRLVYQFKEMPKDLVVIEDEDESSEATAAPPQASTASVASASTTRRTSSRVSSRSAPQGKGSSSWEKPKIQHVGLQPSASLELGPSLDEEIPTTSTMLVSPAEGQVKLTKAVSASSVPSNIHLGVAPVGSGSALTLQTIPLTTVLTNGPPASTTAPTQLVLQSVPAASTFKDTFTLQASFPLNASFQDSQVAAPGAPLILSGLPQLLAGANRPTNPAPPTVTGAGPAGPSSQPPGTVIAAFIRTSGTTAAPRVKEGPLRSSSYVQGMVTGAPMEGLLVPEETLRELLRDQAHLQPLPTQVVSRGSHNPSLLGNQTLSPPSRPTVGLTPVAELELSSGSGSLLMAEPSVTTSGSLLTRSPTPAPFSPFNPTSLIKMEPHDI
Chain of ELF1 (P32519 whole entry): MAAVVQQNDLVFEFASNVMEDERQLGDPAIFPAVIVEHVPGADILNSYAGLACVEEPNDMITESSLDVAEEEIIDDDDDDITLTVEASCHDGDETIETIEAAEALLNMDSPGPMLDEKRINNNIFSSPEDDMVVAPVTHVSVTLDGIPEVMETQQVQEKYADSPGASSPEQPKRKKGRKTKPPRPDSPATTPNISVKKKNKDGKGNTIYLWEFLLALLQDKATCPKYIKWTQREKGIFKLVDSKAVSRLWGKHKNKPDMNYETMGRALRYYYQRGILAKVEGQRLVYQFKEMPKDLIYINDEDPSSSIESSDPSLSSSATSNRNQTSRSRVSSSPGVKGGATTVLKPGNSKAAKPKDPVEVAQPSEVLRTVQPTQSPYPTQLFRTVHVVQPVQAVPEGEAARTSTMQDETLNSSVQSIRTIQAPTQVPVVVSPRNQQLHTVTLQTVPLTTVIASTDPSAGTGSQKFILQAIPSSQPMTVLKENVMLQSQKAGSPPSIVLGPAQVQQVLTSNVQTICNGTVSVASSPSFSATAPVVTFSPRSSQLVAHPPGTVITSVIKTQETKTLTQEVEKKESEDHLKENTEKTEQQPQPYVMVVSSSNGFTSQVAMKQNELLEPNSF
Chain of ETV5 (P41161 whole entry): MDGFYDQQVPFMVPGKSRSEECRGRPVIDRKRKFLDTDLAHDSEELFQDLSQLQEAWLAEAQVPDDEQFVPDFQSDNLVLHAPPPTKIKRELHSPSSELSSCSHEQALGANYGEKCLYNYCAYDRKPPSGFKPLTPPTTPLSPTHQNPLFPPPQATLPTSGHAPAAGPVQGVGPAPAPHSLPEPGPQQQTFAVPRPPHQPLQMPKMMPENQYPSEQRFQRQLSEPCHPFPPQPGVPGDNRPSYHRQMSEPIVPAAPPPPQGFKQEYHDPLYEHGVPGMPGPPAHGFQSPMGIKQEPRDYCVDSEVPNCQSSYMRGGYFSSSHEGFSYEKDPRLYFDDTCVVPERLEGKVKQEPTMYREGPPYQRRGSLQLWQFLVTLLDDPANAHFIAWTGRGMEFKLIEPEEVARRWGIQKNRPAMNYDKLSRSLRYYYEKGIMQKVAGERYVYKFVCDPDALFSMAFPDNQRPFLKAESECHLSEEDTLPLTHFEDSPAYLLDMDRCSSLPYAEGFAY

As to TCAACA, the binding signal in test [1] was 1.06 fold enrichment (6-mer frequency, TF over GST control); in [2], 1.13 fold enrichment (6-mer frequency, TF over GST control); in [3], 1.11 fold enrichment (6-mer frequency, TF over GST control); in [4], 1.04 fold enrichment (6-mer frequency, TF over GST control); in test [5] it was 1.03 fold enrichment (6-mer frequency, TF over GST control); in test [6], 1.05 fold enrichment (6-mer frequency, TF over GST control). The binding signal is 1.01 fold enrichment (6-mer frequency, TF over GST control) in test [7]; 1.06 fold enrichment (6-mer frequency, TF over GST control) in test [8]; 1.05 fold enrichment (6-mer frequency, TF over GST control) in test [9]; 1.04 fold enrichment (6-mer frequency, TF over GST control) in test [10]; 1.05 fold enrichment (6-mer frequency, TF over GST control) in test [11]; 1.07 fold enrichment (6-mer frequency, TF over GST control) in test [12]. Further, the binding signal in test [13] is 1.06 fold enrichment (6-mer frequency, TF over GST control); in [14], 1.03 fold enrichment (6-mer frequency, TF over GST control); in test [15], 1.09 fold enrichment (6-mer frequency, TF over GST control); in test [16], 1.07 fold enrichment (6-mer frequency, TF over GST control); in test [17], 1 fold enrichment (6-mer frequency, TF over GST control); in test [18] it was 1.08 fold enrichment (6-mer frequency, TF over GST control).

(Values after article PMC7862700, “An all-to-all approach to the identification of sequence-specific readers for epigenetic DNA modifications on cytosine”.)
